According to the supplement of paper PMC8728848:
The sample as a whole holds a higher share of the strongest signals than the screen did.

Experiments:
Test in all cases: glycan array binding signal (z-score within array); higher = stronger binding
Conditions in all cases: glycan notation: IUPAC condensed, linker removed
[1] = target: Fuc(a1-2)Gal(b1-3)GlcNAc
Method in brief: (§1)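 The Consortium for Functional Glycomics database supplied 3228 glycan arrays, of which those lacking an available protein sequence were dropped. The binding signal, a within-array Z-score, was averaged across arrays of the same protein sequence and across linkers. Negative scores can be read as non-binding.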

[2] = target: Fuc(a1-2)Gal(b1-3)GlcNAc(b1-3)Gal(b1-4)Glc
Method in brief: as §1

[3] = target: Fuc(a1-2)Gal(b1-4)GlcNAc(b1-3)Gal(b1-4)GlcNAc(b1-2)Man(a1-3)[Fuc(a1-2)Gal(b1-4)GlcNAc(b1-3)Gal(b1-4)GlcNAc(b1-2)Man(a1-6)]Man(b1-4)GlcNAc(b1-4)GlcNAc
Method in brief: as §1

[4] = target: Fuc(a1-2)Gal(b1-4)[Fuc(a1-3)]GlcNAc(b1-2)Man(a1-3)[Fuc(a1-2)Gal(b1-4)[Fuc(a1-3)]GlcNAc(b1-2)Man(a1-6)]Man(b1-4)GlcNAc(b1-4)[Fuc(a1-6)]GlcNAc
Method in brief: as §1

[5] = target: Fuc(a1-2)Gal(b1-4)[Fuc(a1-3)]GlcNAc(b1-3)Gal(b1-4)[Fuc(a1-3)]GlcNAc
Method in brief: as §1

[6] = target: Fuc(a1-2)Gal(b1-4)[Fuc(a1-3)]GlcNAc(b1-3)GalNAc
Method in brief: as §1

[7] = target: Fuc(a1-2)Gal6S(b1-3)GlcNAc6S
Method in brief: as §1

[8] = target: Fuc(a1-2)Gal6S(b1-4)Glc
Method in brief: as §1

[9] = target: Fuc(a1-2)[Gal(a1-3)]Gal(b1-4)GlcNAc(b1-2)Man(a1-3)[Fuc(a1-2)[Gal(a1-3)]Gal(b1-4)GlcNAc(b1-2)Man(a1-6)]Man(b1-4)GlcNAc(b1-4)GlcNAc
Method in brief: as §1

[10] = target: Fuc(a1-2)[GalNAc(a1-3)]Gal(b1-4)GlcNAc(b1-2)Man
Method in brief: as §1

[11] = target: Fuc(a1-3)[Gal(b1-4)]GlcNAc(b1-2)Man(a1-3)[Fuc(a1-3)[Gal(b1-4)]GlcNAc(b1-2)Man(a1-6)]Man(b1-4)GlcNAc(b1-4)GlcNAc
Method in brief: as §1

[12] = target: Fuc(a1-3)[Gal(b1-4)]GlcNAc6S
Method in brief: as §1

[13] = target: Fuc(a1-3)[Gal3S(b1-4)]GlcNAc6S
Method in brief: as §1

[14] = target: Gal(a1-3)Gal
Method in brief: as §1

[15] = target: Gal(a1-3)Gal(b1-3)GlcNAc(b1-3)GalNAc
Method in brief: as §1

[16] = target: Gal(a1-3)GalNAc
Method in brief: as §1

[17] = target: Gal(a1-3)[Gal(a1-4)]Gal(b1-4)GlcNAc
Method in brief: as §1

[18] = target: Gal(b1-3)GalNAc(b1-3)Gal(a1-4)Gal(b1-4)Glc
Method in brief: as §1

[19] = target: Gal(b1-3)GlcNAc(a1-6)Gal(b1-4)GlcNAc
Method in brief: as §1

[20] = target: Gal(b1-3)[Fuc(a1-4)]GlcNAc(b1-3)Gal(b1-3)[Fuc(a1-4)]GlcNAc
Method in brief: as §1

[21] = target: Gal(b1-4)GlcNAc(b1-2)[Gal(b1-4)GlcNAc(b1-6)]Man(a1-6)[Gal(b1-4)GlcNAc(b1-2)Man(a1-3)]Man(b1-4)GlcNAc(b1-4)[Fuc(a1-6)]GlcNAc
Method in brief: as §1

[22] = target: Gal(b1-4)GlcNAc(b1-3)Gal(b1-3)GlcNAc
Method in brief: as §1

[23] = target: Gal(b1-4)GlcNAc(b1-3)Gal(b1-4)Glc
Method in brief: as §1

[24] = target: Gal(b1-4)GlcNAc(b1-3)Gal(b1-4)GlcNAc(b1-3)Gal(b1-4)GlcNAc
Method in brief: as §1

[25] = target: Gal(b1-4)GlcNAc(b1-6)Gal(b1-4)GlcNAc
Method in brief: as §1

[26] = target: Gal(b1-4)GlcNAc(b1-6)GalNAc
Method in brief: as §1

[27] = target: Gal3S(b1-3)GlcNAc
Method in brief: as §1

[28] = target: Gal3S(b1-4)Glc
Method in brief: as §1

[29] = target: Gal3S4S(b1-4)GlcNAc
Method in brief: as §1

[30] = target: Gal4S(b1-4)GlcNAc
Method in brief: as §1

[31] = target: GlcA(b1-3)GlcNAc
Method in brief: as §1

[32] = target: GlcNAc(a1-4)Gal(b1-4)GlcNAc(b1-3)Gal(b1-4)GlcNAc(b1-3)Gal(b1-4)GlcNAc
Method in brief: as §1

[33] = target: GlcNAc(b1-2)Man(a1-3)[GlcNAc(b1-2)Man(a1-6)]Man(b1-4)GlcNAc(b1-4)[Fuc(a1-6)]GlcNAc
Method in brief: as §1

[34] = target: GlcNAc(b1-2)[GlcNAc(b1-4)]Man(a1-3)[GlcNAc(b1-4)][GlcNAc(b1-2)[GlcNAc(b1-6)]Man(a1-6)]Man(b1-4)GlcNAc(b1-4)[Fuc(a1-6)]GlcNAc
Method in brief: as §1

[35] = target: GlcNAc(b1-3)Gal(b1-4)GlcNAc
Method in brief: as §1

[36] = target: GlcNAc(b1-3)Gal(b1-4)GlcNAc(b1-2)Man(a1-3)[GlcNAc(b1-3)Gal(b1-4)GlcNAc(b1-2)Man(a1-6)]Man(b1-4)GlcNAc(b1-4)GlcNAc
Method in brief: as §1

B1: ArathEULS3 TAP (Arabidopsis thaliana) (protein)
chain: IDENLYFQGGSMDEKTTGWRGGHVVEGLAGELEQLRARLEHHPQGQREPGGGGSLEITSLYKKAGFMEHHHQHHRHHQRDDGEDDRQSFGVPPPHVDAPPQPHGLYQSQPHFDPYAPTPQAPAPYRSETQFEPHAPPPYRSEPYFETPAPPPSFGHVSHVGHQSPNESYPPEHHRYGGYQQPSNSLLESHGDHSGVTHVAHHSSNQPQSSSGVYHKPDENRLPDNLAGLAGRATVKVYSKAEPNYNLTIRDGKVILAPADPSDEAQHWYKDEKYSTKVKDADGHPCFALVNKATGEAMKHSVGATHPVHLIRYVPDKLDESVLWTESKDFGDGYRTIRMVNNTRLNVDAYHGDSKSGGVRDGTTIVLWDWNKGDNQLWKIFPF
- glycan array binding signal (z-score) [1]: 0.613
- glycan array binding signal (z-score) [2]: -0.174
- glycan array binding signal (z-score) [3]: 2.35
- glycan array binding signal (z-score) [4]: 1.46
- glycan array binding signal (z-score) [5]: 0.109
- glycan array binding signal (z-score) [6]: -0.688
- glycan array binding signal (z-score) [7]: -0.204
- glycan array binding signal (z-score) [8]: 1.85
- glycan array binding signal (z-score) [9]: -0.837
- glycan array binding signal (z-score) [10]: 0.256
- glycan array binding signal (z-score) [11]: -0.853
- glycan array binding signal (z-score) [12]: 2.6
- glycan array binding signal (z-score) [13]: 0.828
- glycan array binding signal (z-score) [14]: 3.3
- glycan array binding signal (z-score) [15]: 0.549
- glycan array binding signal (z-score) [16]: -0.474
- glycan array binding signal (z-score) [17]: 2.15
- glycan array binding signal (z-score) [18]: 0.136
- glycan array binding signal (z-score) [19]: -0.499
- glycan array binding signal (z-score) [20]: -0.335
- glycan array binding signal (z-score) [21]: 0.941
- glycan array binding signal (z-score) [22]: -0.688
- glycan array binding signal (z-score) [23]: -0.967
- glycan array binding signal (z-score) [24]: 0.391
- glycan array binding signal (z-score) [25]: 1.18
- glycan array binding signal (z-score) [26]: 1.1
- glycan array binding signal (z-score) [27]: -0.162
- glycan array binding signal (z-score) [28]: 0.159
- glycan array binding signal (z-score) [29]: 4.33
- glycan array binding signal (z-score) [30]: 0.737
- glycan array binding signal (z-score) [31]: -0.1
- glycan array binding signal (z-score) [32]: 0.236
- glycan array binding signal (z-score) [33]: -0.928
- glycan array binding signal (z-score) [34]: -0.659
- glycan array binding signal (z-score) [35]: -0.59
- glycan array binding signal (z-score) [36]: -0.107
